About 4,200 (1.2%) of roughly 360,000 compounds were called active. Shown is part of a subset that was picked to be rich in actives. Values without a mark were called inactive.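 How the source made its calls: active means mean replicate inhibition at least 60% with every replicate also reaching 60%; inconclusive means only one of the two criteria is met; inactive means mean below 60% and not all replicates reaching 60%.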
Assay: inhibitors of PAX8-driven TPO luciferase reporter, primary screen, RMG-I cells, single concentration (AID 652154);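 further: luciferase light reporting Pax8 driven TPO promoter activity; plate controls were median of neutral control wells for no effect and mitoxantrone controls for full effect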
Details: SteadyGlo, 24 h, at 12.6 µM, stronger effect = higher value

In order of rising inhibition:
1. O=C(Nc1ccccn1)C1CCN(S(=O)(=O)c2ccccc2)CC1  -150%
2. COc1cccc(-c2ccc([C@@H]3[C@@H](CO)N(C(=O)c4ccccn4)[C@H]3C#N)cc2)c1  -77.2%
3. O=C(c1cccc(F)c1)N1CCCCN2[C@H](CO)[C@@H](c3ccc(-c4cncnc4)cc3)[C@H]2C1  -27.3%
4. COc1cccc(-c2ccc([C@@H]3[C@@H](C#N)N(C(=O)c4ccccn4)[C@H]3CO)cc2)c1  -20.8%
5. C[C@@H]1CN([C@H](C)CO)C(=O)Cc2cc(NC(=O)CCCN(C)C)ccc2O[C@@H]1CN(C)Cc1ccc(Oc2ccccc2)cc1  -19.4%
6. Cn1cnc(CCNC(=O)C[C@H]2CC[C@@H]3[C@H](COC[C@@H](O)CN3C(=O)Nc3ccc(Cl)cc3)O2)c1  -17.8%
7. CN(C)CC(=O)Nc1ccc2c(c1)[C@H]1C[C@@H](CC(=O)NCc3ccccn3)O[C@@H](CO)[C@H]1O2  -17.3%
8. CO[C@@H]1CN(C)C(=O)c2cc(NS(C)(=O)=O)ccc2OC[C@H](C)N(C(=O)C2CC2)C[C@@H]1C  -16.6%
9. CN1C(=O)c2cc(NC(=O)c3cscn3)ccc2OC[C@@H]2O[C@H](CC(=O)N3CCCCC3)CC[C@H]21  -16.1%
10. COc1cccc(-c2ccc([C@H]3[C@H]4CN(C(=O)NC(C)C)CC(=O)N4[C@H]3CO)cc2)c1  -13.6%
11. CCC(=O)N1C[C@@H](C)[C@@H](OC)CN(C)C(=O)c2ccc(NC(=O)C3CCCCC3)cc2OC[C@@H]1C  -13.2%
12. COc1ccccc1/C=C1\SC(=O)N(CCC(=O)N(C)C2CCS(=O)(=O)C2)C1=O (stereo unspecified)  -11.6%
13. C[C@H](CO)N1C[C@H](C)[C@@H](CN(C)S(=O)(=O)c2cn(C)cn2)Oc2ccc(NS(=O)(=O)c3cn(C)cn3)cc2C1=O  -10.4%
14. Fc1ccc(/C=N/n2c(COc3ccccc3)n[nH]c2=S)cc1  -9.55%
15. CN1CCCCN2[C@@H](CO)[C@@H](c3ccc(C4=CCCC4)cc3)[C@@H]2C1  -5.77%
16. Cc1ccccc1-c1n[nH]c(=S)n1/N=C/c1ccc(-c2ccccc2Br)o1  -5.71%
17. CO[C@@H]1CC[C@H]2CCOc3c(C#N)cccc3C(=O)N(C)C[C@@H](OC)[C@H](C)C(=O)N(C)C[C@@H]1O2  -5.56%
18. CCCNC(=O)N1[C@@H]2c3ccc(-c4ccccc4OC)c(=O)n3C[C@H]1[C@H](CO)[C@H]2C(=O)N(C)C  -4.26%
19. COC(=O)[C@@]1(Cc2ccc(F)cc2)[C@H]2c3cc(C(=O)N(C)C)n(CCc4c[nH]c5ccc(OC)cc45)c3C[C@H]2CN1C(=O)c1ccccc1  -3.55%
20. CCC(=O)Nc1ccc2c(c1)nc(CCN1CCN(c3ccccn3)CC1)n2C  -3.44%
21. COc1ccccc1-c1cn(CC[C@H]2CC[C@@H](NC(=O)Cc3ccccn3)[C@@H](CO)O2)nn1  -1.82%
22. O=C(Nc1ccccc1)Nc1ccc2c(c1)[C@@H]1C[C@@H](CC(=O)N3CCCCC3)O[C@H](CO)[C@@H]1O2  -0.47%
23. C/C(=N\NC(=O)c1cccc(N2CCCC2=O)c1)c1ccc(N)cc1  -0.282%
24. COC(=O)[C@@]1(Cc2ccc(F)cc2)[C@H]2c3cc(C(=O)N4CCCC4)n(C[C@H](O)CO)c3C[C@H]2CN1C(=O)c1ccccc1  0.0525%
25. CN1CCN(C(=O)Cn2c(C(F)(F)F)nc3ccccc32)CC1  1.81%
26. O=C(C[C@@H]1C=C[C@@H](NC(=O)c2cccnc2)[C@H](CO)O1)NCc1ccncn1  2.15%
27. O=C(c1cccc(F)c1)N1CCCCN2[C@@H](CO)[C@H](c3ccc(-c4cncnc4)cc3)[C@@H]2C1  2.95%
28. CCOc1cc(/C=N/NC(=O)CN2CCCCC2)ccc1O  3.31%
29. S=c1[nH]nc(-c2cccs2)n1/N=C/c1cn(-c2ccccc2)nc1-c1ccc(Cl)cc1  3.55%
30. COc1ccccc1N1CCN(/N=C\C(Br)=C\c2ccccc2)CC1  3.71%
31. CO[C@@H]1CN(C)C(=O)c2ccc(NC(=O)Nc3c(C)noc3C)cc2OC[C@H](C)N(CC2CC2)C[C@H]1C  4.7%
32. O=C(C1CC1)N1CCCCN2[C@H](C1)[C@@H](c1ccc(-c3cccc(F)c3)cc1)[C@@H]2CO  4.79%
33. Cn1c(=O)c2c(-c3cccc(Br)c3)c(C#N)c(N)nc2n(C)c1=O  4.92%
34. C/C=C/c1ccc([C@H]2[C@@H](CNC(=O)NC(C)C)N(C(=O)C3CCC3)[C@H]2CO)cc1  6.6%
35. CC1(C)CC(=O)C=C(N2CCOCC2)C1  7.18%
36. O=C(C[C@@H]1C[C@@H]2c3cc(NC(=O)C4CCOCC4)ccc3O[C@@H]2[C@@H](CO)O1)NC1CCCCC1  8.24%
37. COC(=O)Cn1c(O)c(N=NC(=O)OC)c2ccccc21  8.64%
38. CC(C)(C)OC(=O)NCCCCCNC(=O)c1nc[nH]c1C(=O)NCc1ccccc1  8.72%
39. CCCN(C)C[C@H]1OCCCC[C@@H](C)Oc2ccc(NC(=O)CCC(F)(F)F)cc2C(=O)N([C@H](C)CO)C[C@H]1C  8.93%
40. CN(C(=O)CN1C(=O)S/C(=C\c2ccccc2F)C1=O)C1CCS(=O)(=O)C1 (stereo unspecified)  10.3%
41. CCOC(=O)c1ccc(NC(=O)c2nc[nH]c2C(=O)N[C@@H](CCCCNC(=O)OC(C)(C)C)C(=O)OC(C)(C)C)cc1  11.1%
42. C[C@@H]1CN([C@H](C)CO)C(=O)Cc2cc(NC(=O)C3CC3)ccc2O[C@H]1CN(C)Cc1ccc(Cl)c(Cl)c1  11.3%
43. Cc1cccc(NC(=O)C2CCN(S(=O)(=O)c3cccc4cccnc34)CC2)c1  11.9%
44. Cc1nc2c(c(C)nn2-c2ccccc2)c(C)c1C  12.6%
45. O=C(Nc1c(Cl)c(C2CC2)nn1-c1ccccc1)C(Cl)(Cl)Cl  12.8%
46. COc1ccccc1CCn1cnc(-c2ccccc2)c1C(C)C  14.5%
47. Cc1noc(C)c1S(=O)(=O)Nc1ccc2c(c1)C(=O)N([C@H](C)CO)C[C@@H](C)[C@@H](CN(C)Cc1ccccc1)OCCCC[C@@H](C)O2  15.9%
48. C[C@@H]1CN([C@@H](C)CO)C(=O)c2cc(NS(=O)(=O)c3ccccc3)ccc2O[C@@H](C)CCCCO[C@@H]1CN(C)S(=O)(=O)c1cccs1  17.1%
49. Cc1onc(C(=O)NN)c1C(=O)N1CCN(C(c2ccccc2)c2ccccc2)CC1  17.8%
50. CCCCCCCCN1C(=O)[C@@H](CC(=O)NCc2ccccc2)C[C@@]2(C(=O)OC)C1=C[C@H](C(C)(C)C)O[C@@H]2C  19.6%
51. CCC(=O)Nc1ccc2c(c1)OC[C@H](C)N(C(=O)Cc1cccnc1)C[C@@H](C)[C@@H](OC)CN(C)C2=O  19.9%
52. CC(C)NC(=O)N(C)C[C@@H]1OCCCC[C@@H](C)Oc2ccc(NC(=O)Cc3ccccc3)cc2C(=O)N([C@H](C)CO)C[C@H]1C  20.4%
53. C[C@H](CO)N1C[C@H](C)[C@@H](CN(C)S(=O)(=O)c2ccc(F)cc2)Oc2ccc(NC(=O)CCCCCC(=O)Nc3ccccc3N)cc2CC1=O  26.9%
54. COc1ccccc1-c1ccc2c(c1)[C@H]1[C@H](CCN1S(=O)(=O)c1ccccc1)[C@@H](CO)N2  48.7%
55. Cn1c(CCN2CCN(c3ccccn3)CC2)nc2cc(NS(=O)(=O)c3ccc(F)cc3)ccc21  50.3%

For `COC(=O)[C@@]1(Cc2ccc(OC)cc2)[C@H]2c3cc(C(=O)N4CCCC4)n(Cc4ccc(OC(F)(F)F)cc4)c3C[C@H]2CN1C(=O)c1ccccc1`, the inhibition was 77% (active).
In the case of `Cc1ccc(NC(=O)c2nc[nH]c2C(=O)N[C@@H](CCCCNC(=O)OC(C)(C)C)C(=O)OC(C)(C)C)cc1`, the inhibition is reported as 64% (active).
For `Cc1ccnc(NC(=O)C2CCN(S(=O)(=O)c3c(C)c(C)cc(C)c3C)CC2)c1`, the inhibition was 74.9% (active).
With `CCCCn1c(O)c(N=NC(=O)Cn2c(C(F)(F)F)nc3ccccc32)c2ccccc21` the inhibition was 125% (active).
With `C=C1C(=O)[C@]23C[C@H]1CCC2[C@@]1(C)C(C[C@@H]3O)[C@](C)(C(=O)O)CC[C@@H]1O` (stereo partly specified) the inhibition was 71.9% (active).
With `Cc1cc(-c2n[nH]c(=S)n2/N=C/C(Br)=C/c2ccccc2)n[nH]1` the inhibition was 94% (active).
For `S=c1[nH]nc(-c2cccnc2)n1/N=C/C(Cl)=C\c1ccccc1`, the inhibition was 72.4% (active).
In the case of `CC1(C)CC(N2CCN(C(c3ccccc3)c3ccccc3)CC2)=CC(=[N+]2CCCCC2)C1`, the inhibition is reported as 94.1% (active).
For `CN(C(=O)CCN1C(=O)/C(=C/c2ccccc2F)SC1=S)C1CCS(=O)(=O)C1` (stereo unspecified), the inhibition was 74.1% (active).
With `Cn1c(CCN2CCCC2)nc2cc(NS(=O)(=O)c3ccccc3)ccc21` the inhibition was 119% (active).
In the case of `COc1cc(/C=N/NC(=O)c2ccc(N3CCCC3=O)cc2)ccc1O`, the inhibition is reported as 86.3% (active).
For `COc1ccc2[nH]c3c(C)c4cc[n+](C)cc4c(C)c3c2c1`, the inhibition was 70.3% (active).
In the case of `Oc1ccc2ccccc2c1N=Nc1nccs1`, the inhibition is reported as 90.5% (active).
For `CCN1/C(=C\c2ccc3ccccc3[n+]2CC)Sc2cc(C)ccc21`, the inhibition was 93.7% (active).
In the case of `COc1cccc(C#Cc2ccc([C@H]3[C@@H](CO)N(C(=O)c4ccccn4)[C@H]3C#N)cc2)c1`, the inhibition is reported as 92.4% (active).
With `CSc1ccc(-c2c(C#N)c(N)nc3c2c(C)nn3-c2ccccc2)cc1` the inhibition was 66.4% (active).
